High-throughput results (PubChem BioAssay)
GLS inhibitor: qHTS for Inhibitors of Glutaminase (GLS); Glutaminase kidney isoform, mitochondrial (Homo sapiens), O94925; GLS enzymatic activity, qHTS titration; Potency, µM (top dose mostly 45.5 µM), for inactives: at the top dose activity change, negative = inhibition, usual class: inhibitors; 410,000 tested, 0.21% active
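hKGA in 45 mM KH2PO4 pH 8.2, 0.02% Tween-20 with pin-transferred compounds; 1 mM L-glutamine (stock) plus glutamate oxidase/HRP/Amplex Red coupling added. Fluorescence read initially and after 30 min at RT.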
PGK inhibitor: qHTS Assay to Find Inhibitors of Phosphoglycerate Kinase. 380,000 tested, 0.043% active. Potency, µM (titrated, usually from 57.5 µM), without a hit: at the top dose activity change, negative = inhibition, actives largely listed as inhibitors. Phosphoglycerate kinase, glycosomal (Trypanosoma brucei brucei), P07378. AID 602233, 2012. PGK/GAPDH coupled, Kinase-Glo luminescence, 60 min; also: nearly all actives have a fitted effect of over 60% in size
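Luminescent ATP detection (Kinase-Glo Plus) follows a 60-minute room-temperature incubation, with wells lacking PGK as controls. Buffer: 100 mM TEA (pH 7.6), 5 mM MgCl2, 0.01% Tween-20. Coupling enzyme GAPDH (100 nM final) supplies unstable 1,3-BPG in-well.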
FEN1 inh: qHTS Assay for the Inhibitors of Human Flap endonuclease 1 (FEN1); Recombinant FEN1 flap cleavage, fluorescence, 15 min; Potency, µM (highest dose often 114 µM), for inactives: at the highest dose activity change, negative = inhibition, usual class: inhibitors; 390,000 tested, 0.35% active; AID 588795, 2011; also: nearly all actives have a fitted effect of over 65% in size
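Reaction started by adding substrate (50 nM final) to 10 nM enzyme after 15 min room-temperature compound preincubation. Reads at 0 and 15 min, with data normalized and fitted to a four-parameter Hill equation.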
RECQ1 inh: qHTS Assay for Inhibitors of RecQ-Like Dna Helicase 1 (RECQ1); 240,000 tested, 0.54% active; Potency, µM (titrated, usually from 57.3 µM), inactives show top-dose activity, negative = inhibition, hits mostly inhibitors; ATP-dependent DNA helicase Q1 (Homo sapiens), P46063; RECQ1 DNA unwinding, red fluorescence kinetic read;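 also: plate controls were vehicle for no effect and no enzyme for full effect; nearly all actives have a fitted effect of over 30% in size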
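50 nM RECQ1T1 preincubated 15 min with compound in Tris pH 8.0 buffer with MgCl2, DTT, Tween-20 and 2.5 ug/ml poly(dI-dC); started with 200 nM TAMRA/BHQ-2 forked duplex and 2 mM ATP. Unwinding read as fluorescence (525/598 nm), two reads 2 h apart.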
APE1 inh-1: qHTS Assay for Inhibitors of the Human Apurinic/apyrimidinic Endonuclease 1 (APE1); DNA repair nuclease/redox regulator APEX1 (Homo sapiens), P27695; recombinant APE1, TAMRA/BHQ-2 abasic DNA cleavage fluorescence; Potency, µM (top dose mostly 65.8 µM), without a hit: top-dose activity change, negative = inhibition, hits mostly inhibitors; 350,000 tested, 0.35% active; AID 2517, 2012;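 also: plate controls were vehicle for no effect and reference inhibitor for full effect; nearly all actives have a fitted effect of over 55% in size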
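APE1 at 0.75 nM final was preincubated with compound 15 min at room temperature, then 50 nM double-stranded THF abasic-site substrate (5'-TAMRA/3'-BHQ-2) was added. Fluorescence (ex 525/em 598 nm) was read kinetically; third-minus-first read gave activity.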
BLM helicase inh: qHTS Assay for Inhibitors of Bloom's syndrome helicase (BLM); 350,000 tested, 0.2% active; RecQ-like DNA helicase BLM (Homo sapiens), P54132; recombinant BLM DNA unwinding, fluorescence dequenching; Potency, µM (series often up to 56.1 µM), for the others: top-dose activity change, negative = inhibition, most hits filed as inhibitors;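 also: plate controls were vehicle for no effect and no enzyme for full effect; nearly all actives have a fitted effect of over 35% in size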
Target sequence (P54132 whole entry, looked up): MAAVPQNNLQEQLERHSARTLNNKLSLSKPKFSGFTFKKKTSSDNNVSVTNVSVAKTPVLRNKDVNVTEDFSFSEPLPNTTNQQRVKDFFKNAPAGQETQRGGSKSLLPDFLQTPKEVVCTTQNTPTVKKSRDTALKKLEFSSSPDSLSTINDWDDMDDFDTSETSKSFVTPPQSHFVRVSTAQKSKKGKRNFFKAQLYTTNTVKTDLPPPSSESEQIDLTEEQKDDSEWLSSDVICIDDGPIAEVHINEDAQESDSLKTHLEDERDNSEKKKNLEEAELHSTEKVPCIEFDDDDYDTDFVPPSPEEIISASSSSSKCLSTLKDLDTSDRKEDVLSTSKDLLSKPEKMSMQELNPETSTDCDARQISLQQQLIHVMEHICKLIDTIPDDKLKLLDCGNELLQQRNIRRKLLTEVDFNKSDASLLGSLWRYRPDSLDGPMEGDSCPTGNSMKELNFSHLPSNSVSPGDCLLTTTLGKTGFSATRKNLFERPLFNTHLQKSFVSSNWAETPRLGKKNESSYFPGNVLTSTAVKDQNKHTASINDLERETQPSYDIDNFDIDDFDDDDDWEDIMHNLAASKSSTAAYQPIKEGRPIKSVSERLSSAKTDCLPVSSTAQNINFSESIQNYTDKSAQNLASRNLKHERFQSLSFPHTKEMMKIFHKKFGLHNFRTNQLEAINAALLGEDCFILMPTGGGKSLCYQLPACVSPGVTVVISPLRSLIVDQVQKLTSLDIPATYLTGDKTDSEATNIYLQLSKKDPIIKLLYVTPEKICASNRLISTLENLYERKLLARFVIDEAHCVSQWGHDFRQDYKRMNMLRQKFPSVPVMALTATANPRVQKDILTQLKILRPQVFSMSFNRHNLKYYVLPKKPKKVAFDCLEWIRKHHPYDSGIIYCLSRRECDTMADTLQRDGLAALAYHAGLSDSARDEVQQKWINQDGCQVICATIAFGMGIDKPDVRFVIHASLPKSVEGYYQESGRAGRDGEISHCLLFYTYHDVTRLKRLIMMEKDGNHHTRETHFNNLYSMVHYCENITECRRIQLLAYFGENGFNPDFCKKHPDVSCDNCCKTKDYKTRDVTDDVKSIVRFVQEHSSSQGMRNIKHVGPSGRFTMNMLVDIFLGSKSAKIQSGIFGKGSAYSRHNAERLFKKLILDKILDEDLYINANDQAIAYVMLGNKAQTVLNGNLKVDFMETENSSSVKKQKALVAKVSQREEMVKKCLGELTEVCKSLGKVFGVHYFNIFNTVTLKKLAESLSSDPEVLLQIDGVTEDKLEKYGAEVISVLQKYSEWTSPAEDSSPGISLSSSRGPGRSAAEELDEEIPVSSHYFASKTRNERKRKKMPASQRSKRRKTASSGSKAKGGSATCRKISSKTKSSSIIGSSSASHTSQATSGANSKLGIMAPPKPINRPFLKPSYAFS
DNA dye displace: Counterscreen for APE1 Inhibitors: Fluorescent Dye Displacement Assay. DNA fluorescent dye displacement counterscreen, fluorescence. Potency, µM (highest dose often 28.5 µM), without a hit: at the top dose activity change, negative = inhibition, hits mostly inhibitors. shares compounds with APE1 inh-1. 480 tested, 7% active;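 also: loss of thiazole orange fluorescence as the dye is displaced from duplex DNA; 0% = ThO with dsDNA and no compound and -100% = ThO without dsDNA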
Endo IV inh: Counterscreen for APE1 Inhibitors: qHTS Assay for Inhibitors of Endonuclease IV; shares compounds with APE1 inh-1; E. coli Endo IV, fluorogenic AP-site DNA cleavage; Potency, µM (top dose mostly 27.1 µM), for inactives: at the top dose activity change, negative = inhibition, actives largely listed as inhibitors; 560 tested, 4% active;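 also: plate controls were uninhibited enzyme wells for no effect and no enzyme buffer wells for full effect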
APE1 inh-2: Confirmation qHTS Assay for Inhibitors of the Human Apurinic/apyrimidinic Endonuclease 1 (APE1). purified APE1, fluorogenic abasic-site DNA cleavage. 750 tested, 44% active. AID 2572, 2010. Potency, µM (top dose mostly 57.1 µM), without a hit: at the highest dose activity change, negative = inhibition, usual class: inhibitors. shares compounds with APE1 inh-1; also: nearly all actives have a fitted effect of over 30% in size
APE1 FP inh: qHTS FP-Based Assay for Inhibitors of the Human Apurinic/apyrimidinic Endonuclease 1 (APE1). shares compounds with APE1 inh-1. APE1 binding to TAMRA-labelled double-stranded DNA, fluorescence polarization displacement. Potency, µM (top dose mostly 28.5 µM), without a hit: at the top dose activity, negative = inhibition, usual class: inhibitors. 480 tested, 7% active
* hit, by the source's call; i = inactive; ? = inconclusive; . = not tested or not shown; ! = not confirmed by another sample; [ ] = another dose, or the depositor's remark. Shown are actives, neighbours in structure and some others; about 0.86% of the full set was active somewhere. Calls follow the shape of the dose curve; as a rule, active = well fitted curve in the direction sought with a large enough effect; inconclusive = small, poorly fitted or top-dose-only effect, or another doubt; inactive = no such curve, though single readings can be large; an effect the other way counts as inactive or inconclusive. Unless noted, % is scaled to controls: 0 for no effect and ±100 for the full control effect; potency is read from the fitted curve at half-maximal effect.

SMILES | GLS inhibitor | PGK inhibitor | FEN1 inh | RECQ1 inh | APE1 inh-1 | BLM helicase inh | DNA dye displace | Endo IV inh | APE1 inh-2 | APE1 FP inh
C/C=C\C=C/C(=O)Nc1cccc(C2=NOC3(C2)C[C@@H](C(N)=O)N(C(=O)/C=C/C=C\C)C3)c1 (stereo partly specified) | 11µM* | ? | 50µM* | 22µM* | 35µM* | 10µM* | . | . | ? | .
O=C(O)C1Cc2ccccc2CN1C(=O)COc1ccc(Br)cc1 (stereo unspecified) | 0% | -13% | 0% | -3% | -12% | -6% | . | . | -15% | .
CO[C@@]1(NC(=O)Cc2cccs2)C(=O)N2C(C(=O)O)=C(COC(N)=O)CSC21 (stereo partly specified) | . | . | . | i | -6% | 9% | . | . | . | .
Cc1cccc(NC(=O)CN2C(=O)N/C(=C\c3cccn3-c3cccc(C(=O)O)c3)C2=O)c1 | 3% | -6% | ? | i | ? | -5% | -1% | 9% | ? | 2%
COc1ccc(/C=C/C(=O)NC(=S)Nc2ccc(C(=O)O)cc2)cc1 | -10% | -14% | ? | 1% | -12% | -18% | . | . | -13% | .
O=C(NCCc1ccccc1)c1cc(Sc2ccc(F)cc2F)nc2ccccc12 | -2% | i | 0% | . | . | 0% | . | . | . | .
CCOc1ccc(NC(=O)COC(=O)c2ccccc2OCc2ccccc2Br)cc1 | . | . | 7% | . | . | . | . | . | . | .
O=C(O[C@@H]1OC2COC(=O)c3cc(O)c(O)c(O)c3-c3c(cc(O)c(O)c3O)C(=O)O[C@@H]([C@H]1O)[C@@H]2O)c1cc(O)c(O)c(O)c1 | 28% | -82% | 0.71µM* | -29% | 0.071µM* | 5.6µM* | -7% | 111% | 0.05µM* | ?
Cc1c(C(=O)Nc2ccc(F)c(F)c2)oc2ccc(S(=O)(=O)N(C)C3CCCCC3)cc12 | 5% | i | 3% | . | . | -7% | . | . | . | .
Cc1cc(N)n(-c2ccc(Oc3ccccc3)c(S(=O)(=O)O)c2)n1 | -5% | -7% | 7% | 3% | 35µM* | 3% | -4% | 2% | ? | 12%
O=C(O)c1cccc(N2CCCC2)c1 | 18% | 6% | 6% | i | -2% | 0% | . | . | . | .
O=c1cc(-c2ccc(O)c(O)c2)oc2cc(O)c(C3OC(CO)C(O)C(O)C3O)c(O)c12 (stereo unspecified) | 33% | ? | ? | -11% | 7.9µM* | -1% | ? | 45% | 3.2µM* | 5%
CCOC(=O)CNC(=O)CSc1nnc(-c2ccco2)n1Cc1ccco1 | -10% | 0% | 4% | -14% | 32µM* | 3% | ? | 2% | -10%[24.4 µM] | -93%
O=C(N/N=C/c1ccc2c(c1)OCO2)c1cc2ccccc2o1 | 1% | 8% | 5% | -14% | ? | -21% | . | . | 40µM* | .
Cc1ccc(CSc2nnc(SCC(=O)N/N=C/c3c[nH]c4ccccc34)s2)cc1 | 75% | ? | ? | ? | 9% | -14% | . | . | -24% | .
CN(/N=C/c1ccc(-c2ccc([N+](=O)[O-])cc2)o1)c1ccccc1 | 1% | -2% | 5% | . | 16% | -6% | . | . | . | .
N#Cc1nc(Nc2ccccc2)nc(NC2CCCCC2)n1 | . | . | . | -9% | 35µM* | -15% | -6%[57.1 µM] | 17%[57.1 µM] | -2% | ?
O=C1CSC(=S)N1N1C(=O)c2cccc([N+](=O)[O-])c2C1=O | . | . | . | ? | ? | 121% | . | . | ? | .
Cc1ccc(-c2nc3sc(CCNS(=O)(=O)c4cc(F)ccc4F)c(C)n3n2)cc1 | 4% | 1% | ? | . | . | -5% | . | . | . | .
COc1cc(-c2ccc(N=Nc3ccc4c(S(=O)(=O)O)cc(S(=O)(=O)O)c(N)c4c3O)c(OC)c2)ccc1N=Nc1ccc2c(S(=O)(=O)O)cc(S(=O)(=O)O)c(N)c2c1O | . | . | . | 4.5µM* | 1.4µM* | ? | . | 6.3µM*! | 1µM* | .
CC(=O)Nc1ccc(OCCOc2ccc(/C=C3\C(=N)N4N=C(C)SC4=NC3=O)cc2)cc1 | -15% | -4% | 1% | . | -12% | 2% | . | . | . | .
COc1ccc(CN2CC[C@H]3C=CC[C@@H](C(=O)NC4CCCCC4)[C@H]3C2=O)cc1OC | . | . | 15% | . | . | . | . | . | . | .
Cc1cc(O)c(C=O)c2c1C(=O)Oc1c(COC(=O)/C=C/C(=O)O)c(O)c(C(=O)O)c(C)c1O2 | . | . | . | 4µM* | 1.3µM* | 18% | . | -21%[57.1 µM] | 11µM* | .
CCOC(=O)NC1(NCc2ccccc2)Oc2ccccc2O1 | ? | 5% | -9% | ? | 2.5µM* | 1% | 0% | 26% | ? | 1%
O=C(O)c1cc2cc(F)ccc2[nH]1 | 0% | -7% | 2% | 1% | -3% | -2% | . | . | ? | .
O=c1cc(-c2ccccc2)oc2cc(O)c(O)c(O)c12 | 13% | -14% | 35µM* | 28µM* | 5.6µM* | 16µM*! | 1µM* | 186%[57.1 µM] | 0.63µM* | 18%[57.1 µM]
CC(=O)c1ccc(NC(=O)CSc2ccsc2[N+](=O)[O-])cc1 | 5% | -5% | -4% | ? | ? | -22% | ? | 0% | 3.5µM* | 0%
